Screens deposited in PubChem BioAssay by National Center for Advancing Translational Sciences (NCATS).
This is a sample that favours compounds with a hit; in the whole collection about 8.7% have one here.
AMA1-RON2 inh: disrupts binding of P. falciparum AMA1 to RON2; AlphaScreen AMA1-biotinylated RON2 peptide binding; Potency, µM (titrated, usually from 58.2 µM), usual class: inhibitors; 360,000 tested, 0.2% active; AID 720542; note: nearly all actives have a fitted effect of over 45% in size
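AMA1 (3D7) with his tag at 25 nM final met compounds first, then biotinylated RON2 peptide at 25 nM; detection used donor plus acceptor beads, 10 µg/mL apiece, read by AlphaScreen after 30 min at room temperature.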
VACV Venus inh: inhibitors of vaccinia virus (Venus reporter); Vaccinia virus Venus reporter expression, fluorescence; Potency, µM (titrated, usually from 36.5 µM), actives largely listed as inhibitors; 330,000 tested, 0.46% active; AID 720580; calls by dose curve; tested in A549 cells; note: nearly all actives have a fitted effect of over 30% in size
VACV mCherry inh: vaccinia inhibition (mCherry reporter); Vaccinia virus mCherry reporter infection, fluorescence; Potency, µM (doses to about 36.5 µM), usual class: inhibitors; 310,000 tested, 0.63% active; AID 720579; calls by dose curve; tested in A549 cells; note: nearly all actives have a fitted effect of over 35% in size
Pf growth 96h: inhibits malaria parasite growth, 96 h; P. falciparum luciferase reporter growth, 96 h; Potency, µM (top dose mostly 28.7 µM), usual class: inhibitors; 320,000 tested, 6.9% active
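Delayed-death screen, second-generation endpoint: infected erythrocytes, 2% hematocrit, 0.05% parasitemia final; 96 hours at 37 C, 5% CO2; luciferase detection reagent; luminescence decrease equals reduced growth.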
Pf growth 48h: P. falciparum growth inhibition at 48 hours (one generation); P. falciparum luciferase growth in erythrocytes, 48 h; Potency, µM (titrated, usually from 28.7 µM), most hits filed as inhibitors; 310,000 tested, 5.9% active
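A one-generation exposure of luciferase-tagged malaria parasites in RPMI 1640/Albumax erythrocyte culture, 37 C and 5% CO2. Inhibition is inferred from decreased luminescence after adding detection reagent.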
Large screens that a line does not name were inactive. Unless noted, calls come from the whole dose curve; as a rule, active = well fitted curve in the direction sought with a large enough effect; inconclusive = small, poorly fitted or top-dose-only effect, or another doubt; inactive = no such curve, though single readings can be large; an effect the other way counts as inactive or inconclusive.

COC(=O)c1[nH]c2ccc(Cl)cc2c1NC(=O)CCN1CCN(C2CCCCC2)CC1	Pf growth 96h 3.7µM, Pf growth 48h 12µM (no result: VACV Venus inh, VACV mCherry inh)
COc1cccc(CNC(=O)CCCn2ncn3c(cc4occc43)c2=O)c1	Pf growth 96h 4.65µM, Pf growth 48h inconclusive
Cc1ccc(OCCCC(=O)Nc2ccc(Cl)c(S(=O)(=O)N3CCOCC3)c2)cc1	Pf growth 96h 10.4µM, Pf growth 48h inconclusive (no result: VACV Venus inh, VACV mCherry inh)
COc1ccc(OC)c(NC(=O)C2CCCCC2)c1	none
CCOc1ccc(S(=O)(=O)n2ccnc2C)cc1	Pf growth 96h 12µM (no result: AMA1-RON2 inh, VACV Venus inh, VACV mCherry inh)
CCCCN1CC[C@H]2C=CC[C@@H](C(=O)NCc3cccnc3)[C@H]2C1=O	none (no result: AMA1-RON2 inh, Pf growth 96h, Pf growth 48h)
C1CCC(C(CC2CCCCN2)C2CCCCC2)CC1 (stereo unspecified)	VACV Venus inh 13µM, VACV mCherry inh 11µM, Pf growth 96h 4.1µM, Pf growth 48h 3.7µM
O=C(NCCCN1CCN(c2ccccc2F)CC1)C1CC(=O)N(C2CCCC2)C1 (stereo unspecified)	Pf growth 96h 11.7µM (no result: Pf growth 48h)
COc1ccc(N2CCOCC2)c(NC(=O)c2cccc3ccccc23)c1	Pf growth 48h 3.7µM (no result: VACV Venus inh, VACV mCherry inh)
Cc1cccc(-c2cc3nc(-c4ccccc4)cc(N4CCC5(CC4)OCCO5)n3n2)c1	VACV Venus inh inconclusive, Pf growth 48h inconclusive (no result: VACV mCherry inh)
Cc1ccc(C)c(NC(=O)Cn2cc(C(=O)c3cccs3)c3ccccc32)c1	none (no result: AMA1-RON2 inh, Pf growth 96h, Pf growth 48h)
CC1=C(C(=O)Nc2cccnc2)C(c2ccc(F)cc2)n2nc(SCc3ccccc3)nc2N1 (stereo unspecified)	none (no result: AMA1-RON2 inh, Pf growth 96h, Pf growth 48h)
C=CCNC(=S)N1CCN(c2ncc3c(=O)c(C(=O)O)cn(CC)c3n2)CC1	Pf growth 96h inconclusive
O=C(CSc1nnc(-c2cccs2)o1)Oc1ccccc1Cl	none (no result: AMA1-RON2 inh, Pf growth 96h, Pf growth 48h)
CCCN=C1CC(C)(C)CC(=O)/C1=C(/O)CCC	none
CCOC(=O)c1sc(=S)n(Cc2ccccc2)c1C	none
CC(=O)Nc1ccc(SC[C@H](CC(C)C)N2CCN(CCc3ccccc3)CCC2=O)cc1	VACV mCherry inh inconclusive, Pf growth 96h 7.4µM, Pf growth 48h 9.3µM
Cc1ccc(C(=O)N(CCc2ccccc2)Cc2ccccc2)cc1S(=O)(=O)N1CCCCC1	Pf growth 96h 8.28µM, Pf growth 48h 13.1µM
O=C(NCC1Cc2cccc(-c3cnccn3)c2O1)c1ccc(F)c(Cl)c1 (stereo unspecified)	none (no result: AMA1-RON2 inh, Pf growth 96h, Pf growth 48h)
CC1=C(C(=O)OCC2CCCCC2)C(c2ccc(Cl)cc2Cl)CC(=O)N1 (stereo unspecified)	none (no result: AMA1-RON2 inh, Pf growth 96h, Pf growth 48h)
Cc1c(Cl)cccc1NC(=O)COC(=O)c1c2c(nc3ccccc13)CCN(Cc1ccccc1)C2	VACV Venus inh inconclusive, VACV mCherry inh 11µM, Pf growth 96h 2.9µM, Pf growth 48h 13µM
CCN(CC(=O)Nc1cc(S(=O)(=O)N2CCCCC2)ccc1C)Cc1ccccc1	Pf growth 96h 11.7µM, Pf growth 48h inconclusive
O=C(NCC1CCCO1)c1cc2c([nH]c3ccccc32)c(-c2cccc(Cl)c2)n1 (stereo unspecified)	VACV Venus inh inconclusive, VACV mCherry inh inconclusive, Pf growth 96h 5.86µM, Pf growth 48h inconclusive
COc1ccc(F)cc1CN1CCN(c2cc(C)nc3c4c(C)cc(C)nc4nn23)CC1	Pf growth 96h inconclusive, Pf growth 48h 14.7µM (no result: AMA1-RON2 inh, VACV Venus inh, VACV mCherry inh)
COc1cc2c(cc1OC)-c1c3c(cc4c1[C@@H](C2)N(C)CC4)OCO3	VACV mCherry inh inconclusive, Pf growth 96h inconclusive, Pf growth 48h inconclusive
CC(C)CC(=O)N1C/C=C\C[C@@H](c2ccc(Cl)cc2)N(Cc2ccc(Cl)cc2)C(=O)[C@@H]1Cc1ccccc1	none (no result: AMA1-RON2 inh, Pf growth 96h, Pf growth 48h)
Cc1cccc(Oc2nc(CN3CCOCC3)nc3sc4c(c23)CCCC4)c1	AMA1-RON2 inh inconclusive, Pf growth 96h inconclusive, Pf growth 48h 10µM
CCn1c(=O)cc(SCC(=O)NCCCN2CCN(c3ccccc3F)CC2)c2ccccc21	Pf growth 96h inconclusive, Pf growth 48h 11.7µM (no result: VACV Venus inh, VACV mCherry inh)
Cc1ccc(NC(=O)C(=O)NCC(c2cccnc2)N2CCc3ccccc3C2)cc1 (stereo unspecified)	none (no result: AMA1-RON2 inh, Pf growth 96h, Pf growth 48h)
COc1ccccc1CNC(=O)CN1C(=O)c2cccnc2Oc2ccccc21	none (no result: AMA1-RON2 inh, Pf growth 96h, Pf growth 48h)
O=c1ccn(-c2cccc(C(F)(F)F)c2)nc1-c1ccn(-c2ccccc2F)n1	Pf growth 96h 5.9µM, Pf growth 48h inconclusive (no result: VACV mCherry inh)
COc1cccc2[nH]c(C(=O)NCC3CCCO3)cc12 (stereo unspecified)	none (no result: VACV Venus inh, VACV mCherry inh)
Cn1c(/C(C#N)=C/c2ccncc2)nc2ccccc21	none (no result: VACV Venus inh, VACV mCherry inh)
